Several values for one entry are separate records, joined by “and”; a condition that tells them apart may be missing. Equal entries are not always repeated. Results filed as inconclusive are left out. Where a structure was tested more than once in an assay, its records may differ in their call. Activity calls are given as the source filed them. Unless noted, the call rests on the fitted dose curve; in most records, active means well fitted curve in the direction sought with a large enough effect in the repeat runs; inconclusive means weak or mixed curves; inactive means no such curve, though single readings can be large; an effect the other way counts as inactive or inconclusive.
Assays:
[1] = qHTS assay to test for compound auto fluorescence at 535 nm (green) in HEK293 cells (AID 720680)
[2] = qHTS assay to test for compound auto fluorescence at 460 nm (blue) in HEK293 cell free culture (AID 720681)
Outline: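 Compounds were added to cell-free DMEM with 10% FBS and fluorescence read directly. The blue channel used 405 nm excitation and 460 nm emission, with triamterene as the reference fluorophore.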

[3] = qHTS assay to test for compound auto fluorescence at 535 nm (green) in HEK293 cell free culture (AID 720682)
Outline: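 Fluorescein serves as the green reference fluorophore; each compound's intrinsic emission at 535 nm (excitation 485 nm) is reported as an equivalent amount of that dye, measured in serum-containing DMEM without cells.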

[4] = qHTS assay to test for compound auto fluorescence at 590 nm (red) in HEK293 cell free culture (AID 720683)
Outline: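 Cell-free wells of DMEM with 10% FBS received compound, and intrinsic fluorescence was read at excitation/emission 540/590 nm. Values expressed as equivalence to Rose Bengal sodium.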

[5] = qHTS assay to test for compound auto fluorescence at 590 nm (red) in HepG2 cell free culture (AID 720684)
Outline: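 Rose Bengal sodium served as the reference for red signal. Test compounds were dispensed into serum-containing MEM (10% FBS) without cells, and plates were read at 540/590 nm.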

[6] = qHTS assay to test for compound auto fluorescence at 460 nm (blue) in HepG2 cells (AID 720687)
Outline: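 HepG2 cells in MEM with 10% FBS, attached overnight at 37 C, were exposed to compound or DMSO for 1 hr at 37 C, 5% CO2. Blue fluorescence was read at 405/460 nm, with triamterene as reference fluorophore.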

[7] = qHTS assay to identify small molecule antagonists of the glucocorticoid receptor (GR) signaling pathway - cell viability counter screen (AID 720693); further: nearly all actives have a fitted effect of over 55% in size
[8] = qHTS assay for identifying genotoxic compounds that show differential cytotoxicity against isogenic chicken DT40 cell lines with known DNA damage response pathways - Rev3 mutant cell line (AID 743014); further: nearly all actives have a fitted effect of over 55% in size; further: potency means the concentration at half of the fitted maximal effect
[9] = qHTS assay for identifying genotoxic compounds that show differential cytotoxicity against isogenic chicken DT40 cell lines with known DNA damage response pathways - Rad54/Ku70 mutant cell line (AID 743015); further: nearly all actives have a fitted effect of over 60% in size; further: potency means the concentration at half of the fitted maximal effect
[10] = qHTS assay to identify small molecule antagonists of the androgen receptor (AR) signaling pathway - cell viability counter screen (AID 743033; further: nearly all actives have a fitted effect of over 45% in size)
[11] = qHTS assay to identify small molecule antagonists of the androgen receptor (AR) signaling pathway using the MDA cell line - cell viability counter screen (AID 743041; further: nearly all actives have a fitted effect of over 45% in size)
Outline: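 Cytotoxicity counter screen: MDA-kb2 AR-luc cells, compound + R1881, 16 h, 37C, 0% CO2; CellTiter-Fluor added at 15.5 h, fluorescence read after 30 min.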

[12] = qHTS assay to test for compound auto fluorescence at 535 nm (green) in HepG2 cell free culture (AID 720686)
[13] = molecular target: Glucocorticoid receptor (Homo sapiens) (UniProt P04150); test: qHTS assay to identify small molecule agonists of the glucocorticoid receptor (GR) signaling pathway (AID 720691; active means well fitted activation curve with a large enough effect in the signal ratio in the repeat runs, not every such curve was filed as active; the % refers to the signal ratio)
Outline: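 Measures GR pathway activation through a GRE-beta-lactamase reporter stably integrated in HeLa cells, with 18 h compound treatment at 37 C and fluorescence detection using a FRET substrate.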

[14] = qHTS assay for identifying genotoxic compounds that show differential cytotoxicity against isogenic chicken DT40 cell lines with known DNA damage response pathways - wild type cell line (AID 743012); further: nearly all actives have a fitted effect of over 60% in size; further: potency means the concentration at half of the fitted maximal effect
Outline: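 Endpoint: CellTiter-Glo luminescence, 30 min RT. Cells: wild type DT40, 300/well. Exposure: compounds in DMSO, 40 h, 37 C/5% CO2, after ~0.5 h pre-incubation.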

[15] = qHTS assay to test for compound auto fluorescence at 460 nm (blue) in HepG2 cell free culture (AID 720685)
Outline: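 Cell-free plates of MEM plus 10% FBS received 23 nL compound or DMSO vehicle; blue-channel (405/460 nm) intensity scored against triamterene as reference fluorophore.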

[16] = molecular target: Androgen receptor (Homo sapiens) (UniProt P10275); test: qHTS assay to identify small molecule antagonists of the androgen receptor (AR) signaling pathway (AID 743035; active means well fitted inhibition curve with a large enough effect in the signal ratio in the repeat runs, not every such curve was filed as active; the % refers to the signal ratio)
Outline: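 R1881 agonist challenge of a HEK293 UAS-beta-lactamase AR reporter line in the presence of compound (16 h, 37C); signal taken as FRET fluorescence after 2 h with LiveBLAzer B/G substrate at room temperature.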

[17] = molecular target: Androgen receptor (Homo sapiens) (UniProt P10275); test: qHTS assay to identify small molecule agonists of the androgen receptor (AR) signaling pathway (AID 743036; active means well fitted activation curve with a large enough effect in the signal ratio in the repeat runs, with a control signal flat, not every such curve was filed as active; the % refers to the signal ratio)
Outline: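 Fluorescence from a beta-lactamase FRET substrate served as read-out in AR-UAS-bla GripTite HEK293 cells. Cells were treated with DMSO-dissolved compounds for 16 h at 37C, then with LiveBLAzer B/G substrate for 2 h at room temperature.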

[18] = molecular target: Androgen receptor (Homo sapiens) (UniProt P10275); test: qHTS assay to identify small molecule agonists of the androgen receptor (AR) signaling pathway using the MDA cell line (AID 743040; further: nearly all actives have a fitted effect of over 20% in size); settings: MDA-kb2 AR-luc cells, MMTV luciferase, 16 h, stronger effect = higher value
Outline: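 Luciferase read-out, ONE-Glo, 30 min RT. Cells: MDA-kb2 AR-luc, MMTV promoter with AR and GR response elements. Compound exposure 16 h, 37C, 0% CO2, after 5 h pre-incubation. qHTS agonist mode.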

[19] = molecular target: Androgen receptor (Homo sapiens) (UniProt P10275); test: qHTS assay to identify small molecule antagonists of the androgen receptor (AR) signaling pathway using the MDA cell line (AID 743042; further: nearly all actives have a fitted effect of over 55% in size)
Outline: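 MDA-kb2 breast carcinoma cells carrying MMTV-luciferase (AR/GR responsive) were co-treated with compounds and the agonist R1881 for 16 h at 37C. Inhibition read as ONE-Glo luminescence; CellTiter-Fluor fluorescence measured in parallel for cytotoxicity.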

[20] = molecular target: Glucocorticoid receptor (Homo sapiens) (UniProt P04150); test: qHTS assay to identify small molecule antagonists of the glucocorticoid receptor (GR) signaling pathway (AID 720692; active means well fitted inhibition curve with a large enough effect in the signal ratio in the repeat runs, not every such curve was filed as active; the % refers to the signal ratio)
Outline: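 Tox21 10K library screened in concentration-response for blockade of dexamethasone (5 nM final)-induced GRE-bla reporter activity in HeLa cells; 18 h treatment, fluorescence read.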
On the % scale 0 is the no-effect control and ±100 the full control effect.

Chain of Androgen receptor (Homo sapiens) (P10275 whole entry, looked up): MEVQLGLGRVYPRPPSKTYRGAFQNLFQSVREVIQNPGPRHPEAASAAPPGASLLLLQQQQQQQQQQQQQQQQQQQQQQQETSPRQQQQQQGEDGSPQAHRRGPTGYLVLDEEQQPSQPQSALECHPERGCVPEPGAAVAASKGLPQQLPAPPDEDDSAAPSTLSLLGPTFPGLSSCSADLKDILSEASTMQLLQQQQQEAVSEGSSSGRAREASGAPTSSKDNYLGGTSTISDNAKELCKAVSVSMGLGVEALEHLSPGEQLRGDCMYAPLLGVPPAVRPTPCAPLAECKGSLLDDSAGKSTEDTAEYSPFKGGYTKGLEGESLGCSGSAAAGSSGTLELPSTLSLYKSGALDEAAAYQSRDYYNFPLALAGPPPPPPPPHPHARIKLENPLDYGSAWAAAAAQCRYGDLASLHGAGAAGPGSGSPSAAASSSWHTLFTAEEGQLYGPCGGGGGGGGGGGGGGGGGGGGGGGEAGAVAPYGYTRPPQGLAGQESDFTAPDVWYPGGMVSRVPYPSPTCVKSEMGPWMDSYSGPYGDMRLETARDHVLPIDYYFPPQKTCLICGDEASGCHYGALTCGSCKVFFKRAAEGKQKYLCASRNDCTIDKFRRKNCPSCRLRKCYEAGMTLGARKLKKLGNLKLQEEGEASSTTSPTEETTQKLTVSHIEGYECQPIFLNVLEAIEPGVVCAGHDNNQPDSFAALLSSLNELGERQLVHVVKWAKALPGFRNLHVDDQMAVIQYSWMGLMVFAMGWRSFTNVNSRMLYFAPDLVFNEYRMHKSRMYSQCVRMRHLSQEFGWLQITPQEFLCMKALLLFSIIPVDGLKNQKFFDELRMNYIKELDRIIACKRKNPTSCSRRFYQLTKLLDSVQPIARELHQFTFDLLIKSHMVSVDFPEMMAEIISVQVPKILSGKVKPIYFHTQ
Chain of Glucocorticoid receptor (Homo sapiens) (P04150 whole entry, looked up): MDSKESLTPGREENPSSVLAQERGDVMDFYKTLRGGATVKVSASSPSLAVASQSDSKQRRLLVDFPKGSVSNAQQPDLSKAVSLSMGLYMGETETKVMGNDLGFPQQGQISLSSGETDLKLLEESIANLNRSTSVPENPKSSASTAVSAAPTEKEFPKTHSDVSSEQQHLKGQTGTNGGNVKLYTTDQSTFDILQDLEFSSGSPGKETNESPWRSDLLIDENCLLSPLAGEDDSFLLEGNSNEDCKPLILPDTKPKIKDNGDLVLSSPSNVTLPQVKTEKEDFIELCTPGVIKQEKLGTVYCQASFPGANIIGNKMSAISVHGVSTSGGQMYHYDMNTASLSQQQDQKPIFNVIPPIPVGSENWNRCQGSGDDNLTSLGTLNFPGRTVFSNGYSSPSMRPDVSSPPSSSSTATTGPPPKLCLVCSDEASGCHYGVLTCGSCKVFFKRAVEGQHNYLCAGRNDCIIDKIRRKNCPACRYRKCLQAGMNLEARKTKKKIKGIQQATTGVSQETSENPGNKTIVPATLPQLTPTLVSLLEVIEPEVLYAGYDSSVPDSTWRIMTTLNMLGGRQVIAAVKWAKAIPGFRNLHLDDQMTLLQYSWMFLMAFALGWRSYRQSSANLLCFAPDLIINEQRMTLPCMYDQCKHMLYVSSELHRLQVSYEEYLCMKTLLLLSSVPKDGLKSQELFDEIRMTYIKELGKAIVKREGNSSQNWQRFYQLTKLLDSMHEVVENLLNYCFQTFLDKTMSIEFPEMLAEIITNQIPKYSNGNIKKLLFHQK

O=C1OC(=O)c2c(Cl)c(Cl)c(Cl)c(Cl)c21
inactive: outcome [1] | Potency [2] | outcome [3] | outcome [4] | outcome [5] | Potency [6] | Potency [7] | Potency [8] | Potency [9] | Potency [10] | Potency [11]

Cc1ccncc1
inactive: outcome [1] | Potency [2] | outcome [3] | outcome [4] | outcome [5] | outcome [12] | Potency [6] | outcome [13] | Potency [7] | Potency [8] | Potency [9] | Potency [10] | Potency [11]

CC(=O)OC(C)(C)C1CC=C(C)CC1 (centres undefined)
inactive and 54.5 µM (active): Potency [9]
inactive: outcome [1] | Potency [2] | outcome [3] | outcome [4] | outcome [5] | outcome [12] | Potency [6] | Potency [7] | Potency [14] | Potency [8] | Potency [10] | Potency [11]

CN=C(NC#N)NCCSCc1nc[nH]c1C
inactive: outcome [1] | Potency [2] | outcome [3] | outcome [4] | outcome [5] | outcome [12] | Potency [6] | Potency [7] | Potency [10] | Potency [11]
inactive and 13.6 µM (active): Potency [9]
inactive and 54 µM (active): Potency [8]

N[C@@H](Cc1cc(I)c(Oc2ccc(O)c(I)c2)c(I)c1)C(=O)O
23.7 µM (active) and inactive: Potency [8]
inactive: outcome [1] | Potency [2] | outcome [3] | outcome [4] | outcome [5] | Potency [15] | Potency [6] | outcome [13] | Potency [7] | Potency [9] | Potency [10] | Potency [11]

CC(C)=CCC/C(C)=C/C=O
inactive: outcome [1] | Potency [2] | outcome [3] | outcome [4] | outcome [5] | Potency [15] | Potency [6] | outcome [13] | Potency [7] | Potency [8] | Potency [9] | Potency [10] | Potency [11]

O=[N+]([O-])c1ccccc1C(F)(F)F
inactive: outcome [1] | Potency [2] | outcome [3] | outcome [4] | outcome [5] | Potency [15] | Potency [6] | Potency [7] | Potency [14] | Potency [8] | Potency [9] | Potency [10] | Potency [16] | Potency [17] | activity change ([18]; at 70.3 µM (top of the series)) 0.939% and 0.0136% | Potency [11] | Potency [19]

C[Si](C)(C)N[Si](C)(C)C
inactive: outcome [1] | Potency [2] | outcome [3] | outcome [5] | outcome [12] | Potency [6] | outcome [13] | Potency [20] | Potency [7] | Potency [14] | Potency [8] | Potency [9] | Potency [10] | Potency [11]

O=C(c1ccccc1)c1ccc(O)c(O)c1O
active: Potency [8] 61.1 µM | Potency [9] 61.1 µM
inactive: outcome [1] | Potency [2] | outcome [3] | outcome [5] | outcome [12] | Potency [6] | outcome [13] | Potency [20] | Potency [7] | Potency [10] | Potency [11]

NC(=O)c1ncn([C@@H]2O[C@H](CO)[C@@H](O)[C@H]2O)n1
inactive: outcome [1] | Potency [2] | outcome [3] | outcome [5] | Potency [15] | outcome [12] | Potency [6] | outcome [13] | Potency [7] | Potency [10] | Potency [11]
active: Potency [14] 668 nM and 5.12 µM | Potency [8] 750 nM and 1.62 µM | Potency [9] 1.68 µM and 4.07 µM

COc1ccc(N)c(OC)c1
inactive: outcome [1] | Potency [2] | outcome [3] | outcome [5] | Potency [15] | outcome [12] | Potency [6] | outcome [13] | Potency [7] | Potency [14] | Potency [8] | Potency [9] | Potency [10] | Potency [11]

Oc1ccc(Cc2ccccc2O)cc1
inactive: outcome [1] | Potency [2] | outcome [3] | outcome [5] | Potency [15] | outcome [12] | Potency [6] | outcome [13] | Potency [7] | Potency [8] | Potency [9] | Potency [10] | Potency [11]

CC(=O)Nc1ccc(CC(=O)O)cc1
inactive: outcome [1] | Potency [2] | outcome [3] | outcome [5] | outcome [12] | Potency [6] | outcome [13] | Potency [7] | Potency [14] | Potency [8] | Potency [9] | Potency [10] | Potency [11]

OCC(O)CS (centres undefined)
inactive: outcome [1] | Potency [2] | outcome [3] | outcome [5] | Potency [15] | Potency [6] | outcome [13] | Potency [7] | Potency [14] | Potency [8] | Potency [9] | Potency [10] | Potency [16] | Potency [17] | activity change ([18]; at 70.3 µM (top of the series)) 0.512% | Potency [11] | Potency [19]

CC(=O)C(C)C
inactive: outcome [1] | Potency [2] | outcome [3] | outcome [5] | outcome [12] | Potency [6] | outcome [13] | Potency [20] | Potency [7] | Potency [14] | Potency [8] | Potency [9] | Potency [10] | Potency [11]

O=[N+]([O-])c1cc(C(F)(F)F)ccc1Cl
inactive: outcome [1] | Potency [2] | outcome [3] | outcome [5] | Potency [15] | outcome [12] | Potency [6] | outcome [13] | Potency [7] | Potency [8] | Potency [9] | Potency [10] | Potency [16] | Potency [17] | activity change ([18]; at 70.3 µM (top of the series)) -0.292% | activity change ([18]; at 95 µM (top of the series)) 5.79% | Potency [19]

CC(=O)OCc1ccc2c(c1)OCO2
inactive: outcome [1] | Potency [2] | outcome [3] | outcome [5] | outcome [12] | Potency [6] | outcome [13] | Potency [7] | Potency [14] | Potency [8] | Potency [9] | Potency [10] | Potency [11]
